For 23 compounds, composite z-score and z-score results are on record in PubChem BioAssay.

Active and inactive are the calls of the source.

Assay [1] relates to XIP peptide (Xip251-270) binding. Put plainly: XIP fragment 251-270 binding compounds – biochemical, small-molecule microarray, fluorescence 635/667 nm, 0.1 µg/mL protein, primary screen (AID 1182). To be noted: fluorescent protein binding, 635 nm, higher = more signal, called active from +8 up or from −8 down.
For the next assay, the system named is XIP peptide (Xip251-270). Nature of the assay: compounds binding XIP fragment 251-270 – biochemical, small-molecule microarray, fluorescence 635/667 nm, 0.5 µg/mL protein, primary screen (AID 1183). To be noted: fluorescence 635 nm, higher = more signal.
A short description of assay [2]: blood-stage malaria parasite viability loss – strain 3D7, DAPI fluorescence, 100 nL, primary screen (AID 1184).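 Also: parasites grown inside human red blood cells in medium with human serum.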 The conditions noted are these: P. falciparum 3D7 growth, 3 d, higher = more signal.
For assay [3], the target named is Homeobox protein Hox-A13 (Mus musculus) (UniProt Q62424). Nature of the assay: disruptors of Hoxa13 oligonucleotide interaction – biochemical, fluorescence polarization, labeled oligonucleotide, primary screen (AID 1185). The conditions noted are these: Hoxa13:DNA binding, 15 min, higher = more signal, called active from +8 up or from −8 down.
Chain of Homeobox protein Hox-A13 (Mus musculus) (Q62424 whole entry, looked up): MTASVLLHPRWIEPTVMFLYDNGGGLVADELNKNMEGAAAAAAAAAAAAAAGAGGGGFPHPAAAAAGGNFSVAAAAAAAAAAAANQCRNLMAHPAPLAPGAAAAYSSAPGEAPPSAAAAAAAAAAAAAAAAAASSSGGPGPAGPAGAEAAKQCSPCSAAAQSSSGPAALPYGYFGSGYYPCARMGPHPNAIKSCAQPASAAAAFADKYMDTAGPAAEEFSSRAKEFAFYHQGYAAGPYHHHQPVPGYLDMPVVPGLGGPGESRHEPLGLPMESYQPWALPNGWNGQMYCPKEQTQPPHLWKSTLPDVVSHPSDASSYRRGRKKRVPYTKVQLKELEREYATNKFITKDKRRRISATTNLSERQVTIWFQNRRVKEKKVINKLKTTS

Turning to `CCOC(=O)[C@H](CC(C)C)NC(=O)CCC1CC(OC(=O)NCc2ccc3c(c2)OCO3)CC2(CCCC(COC(=O)NCc3ccccc3)O2)O1` (some centres not stated), the composite z-score in assay [1] was 0.117 (inactive); with XIP peptide (Xip251-270) it was 0.118. Also, the values for the z-score in assay [2] and in assay [3] were -1.79 and -6.86 (inactive), respectively.

For `CC(C)=NOC(C)CN1CCCc2nc(C)c(C)cc21` (configuration not stated), the composite z-score is 2.19 (inactive) in assay [1] and 0.522 with XIP peptide (Xip251-270). For the same compound, the z-score is -0.225 in assay [2] and -8.04 (active) in assay [3].

As to `CC(CCC(=O)OC[C@H]1O[C@H](C#Cc2ccccc2)C=C[C@@H]1Oc1ccc(C)cc1)=NOC(C)CN1CCCc2nc(C)c(C)cc21` (some centres not stated), the values for the composite z-score (in assay [1]; in the assay on XIP peptide (Xip251-270)) were 0.687 (inactive) and 0.529, respectively. Moreover, the z-score in assay [2] was -1.9; in assay [3] it was -3.93 (inactive).

On to `CC(C)[C@@H](OCc1ccccc1)[C@H](C)C=NO[C@H](C)c1cn([C@@H]2COC[C@H]2O)nn1`, for which the composite z-score in assay [1] was -0.0971 (inactive); in the assay with XIP peptide (Xip251-270), 0.0742. Also, the z-score in assay [2] is 1.61; in assay [3], -0.967 (inactive).

Consider `CC(C)=NO[C@@H](C)c1cn([C@H](CO)Cc2ccccc2)nn1`, for which the composite z-score in assay [1] was -0.407 (inactive); with XIP peptide (Xip251-270), 0.241. In addition, the z-score in assay [2] was 0.412; in assay [3], 1.06 (inactive).

On to `CC(CCC(=O)OC[C@H]1O[C@H](C#Cc2ccccc2)C=C[C@@H]1Oc1ccc(C)cc1)=NO[C@H](C)c1cn([C@@H]2COC[C@H]2O)nn1`, for which the composite z-score in assay [1] was 0.0435 (inactive); in the assay on XIP peptide (Xip251-270), -0.391. The values for the z-score in assay [2] and in assay [3] were -0.114 and -4.04 (inactive), respectively.

Regarding `COC(=O)[C@H](C)NC(=O)CCC1CC(OC(=O)NCCc2ccc(F)cc2)CC2(CCCC(COC(=O)NCC3CCCCC3)O2)O1` (some centres not stated), the composite z-score in assay [1] is -0.0255 (inactive); in the assay with XIP peptide (Xip251-270), 0.526. Besides, the z-score is -2.07 in assay [2] and -2.56 (inactive) in assay [3].

Regarding `Cc1cc(C)c(-c2cc([C@H](C)ON=C[C@@H](C)[C@H](OCc3ccccc3)C(C)C)on2)c(C)c1`, the composite z-score was -0.0022 (inactive) in assay [1] and -0.291 in the assay with XIP peptide (Xip251-270). In addition, the z-score is -0.317 in assay [2] and -0.415 (inactive) in assay [3].

Regarding `O=C1C2=CC[C@H]3C(=O)N(C4CCCCC4)C(=O)[C@H]3[C@H]2[C@H](O)[C@@H]2O[C@H]12`, the composite z-score in assay [1] is 0.381 (inactive); in the assay with XIP peptide (Xip251-270) it was -0.274. The values for the z-score in assay [2] and in assay [3] were -1.98 and -5.22 (inactive), respectively.

As to `C=CCOCC1CN2[C@@H](CC[C@@H](C)[C@@H]2c2ccc(Br)cc2)C(=O)O1` (some centres not stated), the results for the composite z-score (in assay [1]; in the assay with XIP peptide (Xip251-270)) were 0.0364 (inactive) and -0.104, respectively. In addition, the z-score in assay [2] was 1.72; in assay [3] it was -0.43 (inactive).

With `CO[C@@H]1C=CCC(=O)N[C@@H](C)C(=O)OC[C@@H](OC)[C@H](C)C=CCC(=O)OC[C@H]1C`, the composite z-score in assay [1] was 0.551 (inactive); in the assay with XIP peptide (Xip251-270) it was 0.744. The z-score is -0.523 in assay [2] and -0.0745 (inactive) in assay [3].

As to `CCOC(=O)[C@H](CC(C)C)NC(=O)CCC1CC(OC(=O)NCc2ccc3c(c2)OCO3)CC2(CCCC(COC(=O)NCCC(C)C)O2)O1` (some centres not stated), the composite z-score was 0.554 (inactive) in assay [1] and 0.842 with XIP peptide (Xip251-270). In addition, the z-score in assay [2] was -0.278; in assay [3], -1.7 (inactive).

`C=CC[C@@H]1C=C[C@H](ON=C[C@@H](NS(=O)(=O)c2ccc(C)cc2)[C@H](C)C=CCC(=O)OC)[C@@H](CO)O1`: the composite z-score in assay [1] is 0.278 (inactive); with XIP peptide (Xip251-270), 0.463. For the same compound, the z-score in assay [2] is -0.174; in assay [3] it was -4.66 (inactive).

As for `CCOC(=O)[C@H](Cc1ccccc1)NC(=O)CCC1CC(OC(=O)NCc2ccc3c(c2)OCO3)CC2(CCCC(COC(=O)NCCCN3CCCC3=O)O2)O1` (some centres not stated), the composite z-score was 0.112 (inactive) in assay [1] and 0.577 in the assay on XIP peptide (Xip251-270). Besides, the figures for the z-score in assay [2] and in assay [3] were -1.87 and -3.13 (inactive), respectively.

Turning to `C=CC[C@@H]1C=C[C@H](ON=C2C[C@@H](O)[C@@H](O)[C@@H]3[C@@H]4C(=O)N(CC)C(=O)[C@@H]4CC[C@@H]23)[C@@H](CO)O1`, the composite z-score in assay [1] is -0.192 (inactive); in the assay with XIP peptide (Xip251-270) it was -1.06. Moreover, the z-score in assay [2] is -0.689; in assay [3] it was 0.0713 (inactive).

Regarding `CCOC(=O)[C@H](Cc1ccccc1)NC(=O)CCC1CC(OC(=O)NCCc2ccc(F)cc2)CC2(CCCC(COC(=O)NCCOc3ccccc3)O2)O1` (some centres not stated), the results for the composite z-score (in assay [1]; with XIP peptide (Xip251-270)) were -0.337 (inactive) and 0.401, respectively. Further, the z-score in assay [2] was -1.7; in assay [3], -2.88 (inactive).

Turning to `CCN1C(=O)[C@H]2[C@H]3[C@H](O)[C@H](O)CC(=NNC(=O)OCc4ccccc4)[C@H]3CC[C@H]2C1=O`, the values for the composite z-score (in assay [1]; in the assay on XIP peptide (Xip251-270)) were -0.249 (inactive) and 0.129, respectively. For the same compound, the z-score was -0.114 in assay [2] and -1.7 (inactive) in assay [3].

For `C#CCCCON=C1C[C@@H](O)[C@@H](O)[C@@H]2[C@@H]3C(=O)N(CC)C(=O)[C@@H]3CC[C@H]12`, the composite z-score in assay [1] is 0.835 (inactive); with XIP peptide (Xip251-270) it was -0.423. In addition, the z-score is -0.263 in assay [2] and 0.0042 (inactive) in assay [3].

On to `CCOC(=O)[C@H](Cc1ccccc1)NC(=O)CCC1CC(OC(=O)NCCc2ccc(F)cc2)CC2(CCCC(COC(=O)NCc3cccc(C(F)(F)F)c3)O2)O1` (some centres not stated), for which the values for the composite z-score (in assay [1]; with XIP peptide (Xip251-270)) were 0.966 (inactive) and 0.463, respectively. In addition, the z-score in assay [2] was -1.9; in assay [3] it was -3.11 (inactive).

With `CC(=O)OC[C@H]1O[C@H](CC=NO[C@@H](C)c2cc(-c3c(C)cc(C)cc3C)no2)C=C[C@@H]1OC(C)=O`, the composite z-score was 0.205 (inactive) in assay [1] and -0.445 in the assay with XIP peptide (Xip251-270). Moreover, the z-score is -0.863 in assay [2] and -5.88 (inactive) in assay [3].

As for `C#CCCCON=C1C[C@@H](O)[C@@H](O)[C@@H]2[C@@H]3C(=O)N(C[C@@H]4CCCO4)C(=O)[C@@H]3CC[C@H]12`, the values for the composite z-score (in assay [1]; in the assay with XIP peptide (Xip251-270)) were 0.241 (inactive) and 0.317, respectively. For the same compound, the results for the z-score in assay [2] and in assay [3] were 0.211 and -1.28 (inactive), respectively.

In the case of `CO[C@@H]1COC(=O)[C@H](COCc2ccccc2)NC(=O)CC=C[C@@H](C)[C@H](OC)COC(=O)[C@@H](C)NC(=O)CC=C[C@H]1C`, the composite z-score was 0.455 (inactive) in assay [1] and 0.261 with XIP peptide (Xip251-270). Besides, the values for the z-score in assay [2] and in assay [3] were 0.591 and -1.83 (inactive), respectively.

`C[C@@H](c1ccccc1)N1C(=O)[C@H]2[C@H]3[C@H](O)[C@H](O)CC(=NOCc4ccccc4)[C@@H]3CC[C@H]2C1=O`: the results for the composite z-score (in assay [1]; in the assay on XIP peptide (Xip251-270)) were 0.641 (inactive) and 0.169, respectively. Further, the z-score in assay [2] was -1.49; in assay [3] it was -3 (inactive).
